Assay results from the supplement of paper PMC6555819.

The sequences below were run on PPARg:RXRa (NR concentration 180 nM, RXRa partner concentration 90 nM) (assay: PBM binding z-score (relative to random genomic background probes); higher = stronger binding; sequences stand for … in GC…GCGATTGACAGCGTAGAATGAAGG).
Summary of the method: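 Custom Agilent 4×180K protein-binding microarrays carried double-stranded probes. Their 34-nt variable regions held direct-repeat seeds, single-nucleotide variants, half-site ablations and random human genomic background sequences. Arrays were incubated 1 h with ligand-free nuclear receptor dimers in PBS pH 7.4, 2% milk, 0.02% Triton X-100, 1 mM DTT, 0.2 mg/mL BSA and 0.4 mg/ml salmon testes DNA. Antibodies against each partner (one per run) detected binding, and scanned fluorescence was regression-normalized. Binding z-scores use random background probes as reference.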
CCTAGTTGGTCAGCAGGTCACACACCGGATATGA showed a PBM binding z-score of 2.27.
For AGTCAAAGTTCAGGAGGAGGTAACGTAAAGCACG, the PBM binding z-score was 5.03.
CCAGACAGGTGAGAAGTTAACTCAGCCTCGATTA was tested, and the PBM binding z-score was 0.596.
In the case of TCGAGTAGGTTAGTCGGGGCATTAAGCCAACATA, the PBM binding z-score is reported as 0.0278.
With CCTTCTGGGCCACGAAAGGTCATTGATTCAGTGA the PBM binding z-score was 3.74.
With TGTCAAAGTTCAAAGGTAACGTTAGTATCCACAC the PBM binding z-score was 8.96.
For GCGAGTTGGTCAGTAAAAGGTCACACACCGGTCG, the PBM binding z-score was 3.
Sequence ATATGTAGGTTAAGGGACATTCAGGTTGGTTCGC has a PBM binding z-score of 6.5.
CCTATTAGTTGGCCATAAGGGCAACCGAAGCTCG gave a PBM binding z-score of 0.332.
GCTGCTAGGTCAAATGATGGTCAGCTAAAGCTCG gave a PBM binding z-score of 2.82.
GCAGACAGGTGAAACGCAGGTCACTCAGGGTGGC gave a PBM binding z-score of 0.931.
With TCTATTAGTTGATTAGGACAACCGAAACAGCGGA the PBM binding z-score was 0.378.
For ACTATTAGTTGACTCAGGGCAACCGATACGACGC, the PBM binding z-score was 0.893.
In the case of ATCTCTACGTAAAGATAGTTCAGTGAATGCAAAT, the PBM binding z-score is reported as 0.493.
Sequence CGTTACGGGTCACGAGGTTATAGCACGACGAGCG has a PBM binding z-score of 6.94.
TTTCAAAGTTCAAAGGTAACGTAAGTATCCACAC showed a PBM binding z-score of 6.
Work on TCTGGCAGGCCAGAGGGTCACTCAAGAGGTACGG yielded a PBM binding z-score of 0.868.
Sequence TCATATAGGTAAAGGTGTAAGTCGAACGATATGA has a PBM binding z-score of 3.01.
With TTATATAGGTAAAGGTGAAAGTCGAACGATATGA the PBM binding z-score was 6.76.
In the case of GATACAGGGTCACGGCCAGAGTACGCGTATTGAT, the PBM binding z-score is reported as 8.33.
Sequence GCTAGCAGGCAATTTGGGTCACTCAATGACGGGC has a PBM binding z-score of 0.983.
Sequence CCTAGCCGGCCAGGGTCACTCAAGCATTTCGCTT has a PBM binding z-score of 0.0332.
